The campaign covered roughly 360,000 compounds. About 3,600 (1%) were called active.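 The calls were made as follows: active = compounds whose plate-normalised and pattern-corrected inhibition of the luciferase reporter signal at the single screening dose is 50% or more; inactive = the rest.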 This excerpt belongs to a sample that is enriched for actives.
Experiment: TROY pathway blockers in reporter cells – Q293 LMP1-TROYcd cells, NF-kB luciferase, uHTS, primary screen (AID 1347056)
Details: 4 h, at 10 µM, hits give high values

inhibition, active:
COCCn1c(C)cc(C2=NNC(=Nc3ccc(F)cc3)SC2)c1C 56.7%
COc1cccc(CNc2nc(NCc3cccs3)nc3ccsc23)c1 57.2%
CC(=O)c1c(C)[nH]c(C(=O)OCC(=O)Nc2sc3c(c2C#N)CCCC3)c1C 52.3%
O=C1c2ccccc2C(Nc2ccc3c(c2)OCCO3)N1Cc1ccco1 (configuration not stated) 62%
Cc1ccsc1C(=O)OCC(=O)c1cc(C)n(CC2CCCO2)c1C (configuration not stated) 78.8%
CC1CCCN(C(=O)CN2C(=O)c3ccccc3S2(=O)=O)C1 (configuration not stated) 58.2%
CC1(C)CC(N2CCN(C(c3ccccc3)c3ccccc3)CC2)=CC(=[N+]2CCCCC2)C1 58.6%
O=C(CC(O)(C(F)(F)F)C(F)(F)F)Nc1ccc(Cl)c(Cl)c1 59.2%
OCCNc1nc(Nc2ccc(Cl)c(Cl)c2)nc2ccccc12 68.4%
c1ccc(-c2nnc(SCc3nc4ccccc4[nH]3)o2)cc1 57.9%
O=[N+]([O-])/C=C/c1ccc2c(ccn2Cc2ccccc2)c1 81.4%
Cc1cc(Cl)c(S(=O)(=O)Nc2ccc3c(c2)OCCO3)cc1OCC(N)=O 77.5%
CCOc1ccc(/C(O)=C2\C(=O)C(=O)N(c3ccc(OC)cc3)C2c2ccccc2[N+](=O)[O-])cc1 (configuration not stated) 54.8%
O=C(/C=C/c1ccc(Cl)c([N+](=O)[O-])c1)c1cccnc1 64.6%
O=C(CN1C(=O)/C(=C\c2ccccc2F)SC1=S)Nc1nc2ccccc2s1 68.3%
CCN(CC)C(=O)c1sc2nc(-c3ccccc3)ccc2c1N 69.8%
C=CCN1CCN(C(=O)CCCc2ccccc2)CC1 73.6%
O=C(/C=C/c1ccc(Cl)c([N+](=O)[O-])c1)c1ccc(O)cc1 55.6%
O=C1CSC(=S)N1c1ccc(O)cc1 50.1%
CSc1ncccc1C(=O)Nc1nc2ccc(F)cc2s1 54.6%
O=c1c2c(nc3cc(-c4cccc(Cl)c4)[nH]n13)CCCC2 59.5%

inhibition, inactive:
O=c1[nH][nH]c(C(F)(F)F)c1C=NCc1ccccc1Cl -4.3%
Cc1ccc2c(C)c(C(=O)N(C)CCC3CCCCO3)oc2c1C (configuration not stated) -35.3%
CCCN(CCC)S(=O)(=O)c1cc2c(cc1Br)CCN2C(=O)CC 22.4%
COC(=O)[C@@H]1C[C@H]2CC[C@H](O)C[C@H]2N1Cc1ccc(N2CCN(C)CC2)cc1 4.5%
CCOC(=O)Cc1c(C)nc2c(C#N)c(C)nn2c1C 10.1%
Cc1ccc(S(=O)(=O)N2CCC(C(=O)N[C@@H](C)C(=O)NCc3ccco3)CC2)cc1 13.7%
COCCCn1c(-c2cccs2)nc2nc3ccccc3nc21 1.22%
Cc1ccccc1-n1nc(C)c2c1N=C1C(Cl)=CC(Cl)=CN1C2c1ccc(C(=O)O)cc1 (configuration not stated) 1.29%
C=C(C)C1CC=C(C)/C(=N/NC(=O)CCCNc2cccc(C)c2)C1 (configuration not stated) 5.76%
Cc1onc(-c2ccc(Cl)cc2)c1-c1ccnn1S(=O)(=O)c1ccc(Cl)cc1 -10.7%
Cc1ccccc1NC(=O)C1CCN(C(=O)NC2CCCCC2)CC1 -10.7%
O=C(CNCc1ccc(F)cc1)Nc1ccccc1-c1ccccc1 25.9%
COC(=O)c1scc(C)c1NC(=O)CSc1ccc(Cl)cc1 -6.59%
O=C(Nc1cc(-c2nn(CC(=O)N3CCCCC3)c(=O)c3ccccc23)ccc1N1CCOCC1)c1ccc(Cl)cc1 -10.6%
O=C1c2ccccc2C(=O)N1CCC(c1ccccc1)c1ccco1 (configuration not stated) -65.2%
CN(C)c1nc(=Nc2cccc(Cl)c2)ss1 -31.5%
COc1ccc(Br)cc1CN1CCN(C(=O)c2cccc(OC)c2OC)CC1 -1.16%
O=C(NN=Cc1ccc2c(c1)CCC2)c1ccccc1O -55%
COc1ccc(CNC(=O)CCC(=O)Nc2nnc(C(C)C)s2)cc1 -5.09%
CCC(CC)C(=O)Nc1ccc(S(=O)(=O)Nc2nccs2)cc1 -15.5%
COc1ccc2c(c1)C(SCC(=O)NCc1ccccc1)CC(C)(C)O2 (configuration not stated) -9.24%
CN(Cc1ccc(F)cc1)C(=O)CN1C(=O)c2ccccc2S1(=O)=O -51.1%
Cc1ccc(CNCc2ccc3c(c2)OCO3)c(C)c1 -5.84%
O=C(OCc1ccccc1F)c1ccc2c(c1)OCCO2 -79.6%
CCCNC(=O)c1cc(C2CCCCN2S(=O)(=O)c2ccc(C#N)cc2)on1 (configuration not stated) -10.6%
CCCS(=O)(=O)NC(=O)C1(C)CCN(C(=O)c2sccc2C)C1 (configuration not stated) -21%
COCCN1C(=O)c2oc3c(C)cc(C)cc3c(=O)c2C1c1cccc(O)c1 (configuration not stated) 1.51%
O=C(NC(=S)Nc1cc(C(F)(F)F)ccc1N1CCOCC1)c1ccc(-c2cccc(Cl)c2)o1 -13.2%
CSc1ncccc1C(=O)Nc1ccc2c(c1)OCO2 -13.6%
Cc1cc(CNC(=O)C2CCC(=O)N(CCc3ccc(Cl)cc3)C2)no1 (configuration not stated) -13%
CCCCC(=O)Nc1ccc2c(c1)C(=O)NC2=O 10.3%
COc1ccc(Cl)cc1S(=O)(=O)Nc1cccc(C(=O)O)c1 1.76%
O=C(CCNC(=O)Cn1ccc2ccccc2c1=O)NCCC1=CCCCC1 7.75%
CCN(CCCNC(=O)C1CCN(S(=O)(=O)c2cnc[nH]2)CC1)c1ccccc1 -0.34%
CCC(=O)Nc1ccccc1C(=O)N1CCN(Cc2ccccc2)CC1 12.5%
COc1ccc(-n2nnnc2SCC(=O)NCc2cccs2)cc1 -11.6%
O=[N+]([O-])c1cc(S(=O)(=O)NCCc2ccccn2)ccc1Cl -5.27%
O=C(COC(=O)c1ccc(Cl)nc1)NCc1ccc2c(c1)OCO2 -7.63%
CN1CCN(C(=O)c2ccc(-c3ccc(Br)cc3)o2)CC1 -59.3%
CCN(CC)CCNC(=O)c1ccc(NS(=O)(=O)c2ccc3c(c2)OCCO3)cc1 16.6%
COC(=O)c1c(C)[nH]c(C(=O)/C=C/c2ccc(Cl)cc2)c1C -12.1%
CC(C)C(C)(C#N)NC(=O)CSc1nncn1-c1ccccc1 (configuration not stated) -7.95%
O=C(C1CCCN(S(=O)(=O)c2ccccc2)C1)N1CCN(c2ccc(F)cc2)CC1 (configuration not stated) 3.28%
O=C(COC(=O)c1ccccn1)NNC(=O)c1ccc([N+](=O)[O-])cc1 -4.92%
CC(Oc1ccc(Br)cc1)C(=O)NCC(c1ccco1)N1CCCCC1 (configuration not stated) 7.2%
COc1ccc(S(=O)(=O)N(C)C[C@H]2Oc3ccc(NS(=O)(=O)c4cccs4)cc3CC(=O)N([C@H](C)CO)C[C@H]2C)cc1 -24.6%
CN1CCN(CCCCOc2cccc3ccccc23)CC1 -39.4%
COc1cccc(C(=O)N2CCC(n3nccc3NC(=O)C3CCOC3)CC2)c1 (configuration not stated) -1.36%
O=C(O)C1=C[C@H](c2cccs2)C[C@H](OCCCCO)O1 -7.03%
C=CCN(CC=C)S(=O)(=O)c1ccc(C(=O)Nc2nc3c(s2)CCc2ccccc2-3)cc1 4.01%
Cc1cc(C(=O)CSc2nc(N)cc(=O)[nH]2)c(C)n1-c1cccc(F)c1 -1.75%
CCCCOc1ccc(CON(C(C)=O)C(C)=O)cc1Cl -35.4%
CCN(C(=O)CSc1nnnn1-c1ccccc1OC)C1CCS(=O)(=O)C1 (configuration not stated) -12.8%
COc1cccc(NC(=O)N(C)C[C@@H]2Oc3ncc(Br)cc3C(=O)N([C@@H](C)CO)C[C@H]2C)c1 -0.54%
Cc1ccc(NC(=S)N(CCCN2CCCC2)Cc2cccn2Cc2ccc(Cl)cc2)cc1 -45.1%
CC(Nc1nc(N2CCCC2)nc2ccccc12)c1ccccc1 (configuration not stated) 5.36%
Clc1ccccc1Nc1nc(NCc2cccs2)nc2ccsc12 6.87%
CN1C(=O)c2ccc(NC(=O)C3CCCCC3)cc2C1=O -41%
COc1ccc(C)cc1NC(=O)CSc1cccc[n+]1[O-] 13%
CCC1(C)NC(=O)N(CC(=O)N2CCN(c3cccc(Cl)c3)CC2)C1=O (configuration not stated) -0.65%
COc1ccc(C(CNC(=O)c2ccc(OCc3cscn3)cc2)N2CCCC2)cc1 (configuration not stated) 0.55%
COc1ccccc1C(=O)c1ccccc1C(=O)c1ccccc1 9.22%
CCCNC(=O)c1ccccc1NC(=O)CSCc1ccc(OC)cc1 -1.25%
CC(=O)c1cc(NC(=O)c2ccccc2)c(=O)oc1/C=C/N(C)C 7.35%
O=C(Cc1ccc(Cl)cc1)NC1CCS(=O)(=O)C1 (configuration not stated) 3.91%
CC(Oc1ccc2c(-c3ccccc3)cc(=O)oc2c1)C(=O)NC(Cc1c[nH]c2ccccc12)C(=O)O (configuration not stated) -3.69%
CCOC(=O)C(C)n1nc(-c2ccccc2)c2ccccc2c1=O (configuration not stated) 7.19%
Cc1ccc(OCCCC(=O)Nc2ccc3c(c2)OCCO3)cc1 17.8%
COc1ccc(OC)c(CCNC(=O)CCn2ccc3cc(S(=O)(=O)N4CCCC4)ccc32)c1 -2.42%
CC(=O)Nc1ccc(S(=O)(=O)N2CCC(N(C)CCC(C)C)CC2)cc1 15.7%
COc1ccc(-c2c(C)cc3oc(=O)cc(-c4ccccc4)c3c2C)cc1OC 1.76%

Reference: PubChem BioAssay AID1347056 (Sanford-Burnham Center for Chemical Genomics, 2019)
